Screening data: PubChem, several laboratories
Most compounds without a hit are left out; they make up all but 3.6% or so of the library.
Anthrax LF inh2 – inhibitors of Bacillus anthracis lethal factor protease | inhibition, % at 10 µM | actives 0.12% (n = 360,000) | multiplex microsphere protease cleavage assay, LF; note: plate controls were buffer without enzyme for full effect and enzyme alone for no effect
MazF activator – MazEF (E. coli) toxin RNase activation; FAM/BHQ RNA-DNA oligo cleavage fluorescence, 5 h; P0AE70; actives 0.32% (n = 350,000); activation, % at 20 µM; in the data active = activation above about 50%
Target sequence (P0AE70 whole entry, looked up): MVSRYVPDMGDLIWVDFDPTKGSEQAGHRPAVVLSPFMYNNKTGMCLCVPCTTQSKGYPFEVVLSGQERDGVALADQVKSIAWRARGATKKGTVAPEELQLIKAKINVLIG
BoNT F protease – blocks Botulinum neurotoxin F light chain protease. Multiplex microsphere protease cleavage assay, flow cytometry. inhibition, % at 10 µM. actives 0.22% (n = 360,000); in the data active = inhibition above about 35%, passing the limit was not always enough; inconclusive = no clear call, values can overlap the other calls; note: plate controls were buffer without enzyme for full effect and enzyme alone for no effect
Autofluor counter – compound fluorescence in toxin protease inhibitor counterscreen | compound autofluorescence counterscreen, microsphere flow cytometry; stronger effect = higher value | fluorescence intensity (concentration not given with the values) | actives 3.1% (n = 360,000) | AID 624483; in the data active = fluorescence intensity above about 16000; inconclusive = no clear call, values can overlap the other calls
BoNT A protease – BoNT A light chain protease inhibition | multiplex microsphere protease substrate cleavage, flow cytometry | inhibition, % at 10 µM | actives 0.17% (n = 360,000) | AID 588499; note: plate controls were buffer without enzyme for full effect and enzyme alone for no effect
Active calls of the source: *; ? = inconclusive; . = not tested or not shown; + = active, no number. Cut-off read from the data, not from the text of the source, unless noted: active = inhibition above about 30%; inconclusive = no clear call, values can overlap the other calls; inactive = below that.

SMILES | Anthrax LF inh2 | MazF activator | BoNT F protease | Autofluor counter | BoNT A protease
Cc1ccccc1C(=O)Nc1c(-c2cccs2)c(=O)c2ccccc2n1C | -8 | 4 | 6 | 6025 | 0
O=C(Cc1ccc(F)cc1)Nc1nnc(-c2ccc(F)cc2)o1 | -3 | 11 | -3 | 6113 | -2
N#CCSc1nnc(-c2ccc(S(=O)(=O)N3CCOCC3)cc2)n1CC1CCCO1 (configuration not stated) | -6 | -15 | -6 | 22267* | ?
COC(=O)c1ccccc1NC(=O)c1cc(-c2cccs2)on1 | -1 | -52 | 2 | 20518* | 1
Cc1ccc(S(=O)(=O)N2CCN(C(=O)CCC(=O)Nc3ccc(F)cc3F)CC2)cc1 | 11 | -1 | 0 | 5309 | 1
COC(=O)c1cc(S(=O)(=O)N2CCC(C)CC2)ccc1F | -1 | 6 | 2 | 22718* | 2
O=C(CSc1nc2ccccc2c(=O)[nH]1)Nc1ccc(Br)cc1 | -9 | 6 | -3 | 6188 | -1
CCOC(=O)c1cnc(Nc2nc3ccccc3o2)nc1C | -2 | 4 | 5 | 20539* | 4
CC1CCCC(NC(=O)CSc2nnc(-c3cccnc3)o2)C1C (configuration not stated) | -4 | 8 | 0 | 5162 | 1
CC(=O)c1ccc(NC(=O)C(=O)c2cn(CC(=O)N3CCCCC3)c3ccccc23)cc1 | -5 | 3 | -3 | 7824 | -1
NS(=O)(=O)c1ccc(CCNC(=O)C(=O)NCC2OCCN2S(=O)(=O)c2ccc(Cl)cc2)cc1 (configuration not stated) | -2 | -15 | -5 | 5768 | -1
CCOC(=O)CNc1c(-c2ccc(O)cc2)nc2ccc(Cl)cn12 | -6 | 4 | 0 | 23767* | -1
CC(C)NC(=O)/C(=C\c1cccc([N+](=O)[O-])c1)NC(=O)c1ccccc1 | -2 | 0 | -1 | 22798* | 2
CC(=O)Nc1cc2c3c(c1)CC(=O)N3CCC2 | -3 | 5 | 8 | 4041 | 0
CC1CCCCC1NC(=O)C1CCC(CNS(=O)(=O)c2ccc3c(c2)C(C)(C)C(=O)N3C)CC1 (configuration not stated) | 2 | . | 1 | 5417 | 0
Oc1oc(-c2ccccc2)nc1C=Nc1ccccc1 | -1 | 5 | -2 | 13340 | 0
O=C(NCc1ccco1)c1nc2c(nnn2Cc2ccccc2Cl)c(=O)[nH]1 | 5 | -5 | -12 | 9232 | 1
NC(Cc1ccc(C(F)(F)F)cc1)c1csc(Nc2ccc(S(N)(=O)=O)cc2)n1 (configuration not stated) | -5 | . | -14 | 3467 | 0
COc1cc(OC)cc(C(=O)N[C@H](C(=O)OCC(=O)Nc2cccnc2Cl)C(C)C)c1 | 9 | 5 | 2 | ? | 5
Clc1ccc2nc(COc3ccccc3)[nH]c2c1 | -8 | 8 | -21 | 3193 | -2
CN1CCN(C2CCCCCC2)CC1 | 0 | 2 | 0 | 23426* | -1
Cc1nnc(NC(=O)c2oc3ccccc3c2C)s1 | -4 | 2 | -1 | 4453 | 0
CNc1cncc(-c2ccc(O)cc2C)n1 | 2 | . | 0 | 4032 | -1
Cc1ccc(C(=O)Nc2ccc(Cl)cc2C(=O)c2ccccc2)cc1 | -1 | 3 | -4 | 23597* | 1
Cc1cc(C(=O)N2CCN(C(c3ccccc3)c3ccccc3)CC2)no1 | -2 | -11 | -5 | 23268* | -3
SMILES | Anthrax LF inh2 | MazF activator | BoNT F protease | Autofluor counter | BoNT A protease
COc1ccc(CNCC(O)(c2ccc(Cl)cc2)c2ccc(Cl)cc2)cc1OC | -5 | 9 | -22 | 18261* | -6
Cc1cc(C2=CC(=O)C[C@H](c3ccc4c(c3)OCO4)C2)ccc1F | 3 | 4 | -12 | 4397 | -1
CC1(C(=O)N2CCC(CC3CC(c4cccc(Br)c4)=NO3)(C(=O)NCC3CCCCC3)CC2)CC1 (configuration not stated) | -2 | -6 | 0 | 3744 | 1
CCn1cc(C(=O)NCc2ccc3c(c2)OCO3)c(=O)c2cc(S(=O)(=O)N3CCOCC3)ccc21 | 0 | 2 | -10 | 21213* | ?
Nc1nnc(Cc2c[nH]c3ccccc23)s1 | 2 | -1 | -3 | 23973* | 1
CCOC(=O)C(=CNNc1c(C)csc1C(=O)OC)C(=O)OCC | 2 | -1 | -6 | 5830 | 1
O=C(NCC1CCCO1)c1cc(-c2ccc(F)cc2)no1 (configuration not stated) | 1 | 7 | -5 | 6337 | -3
COc1cc(NC(=O)c2sc3ncn(CC(=O)N4CCCCC4)c(=O)c3c2C)cc(OC)c1OC | 2 | -13 | 4 | 5289 | 2
O=C(NCCCO)NC12CC3CC(CC(C3)C1)C2 | -1 | 1 | 5 | 19797* | 3
CSCCC1NC2(C(=O)Nc3c(C)cc(Cl)cc32)[C@@H]2C(=O)N(C3CCCC3)C(=O)[C@H]12 (some centres not stated) | -6 | 5 | -5 | 23955* | ?
O=C1CC(Nc2ccc(N3CCOCC3)cc2)C(=O)N1c1ccccc1 (configuration not stated) | -11 | 12 | -4 | 5502 | 0
Clc1ccc(Cn2cc(Br)cn2)cc1Cl | -2 | -3 | -5 | 10607 | -1
COc1cccc(CNC(=O)[C@@H]2CCCN2C(=O)[C@H]2CCCCN2C(=O)OC(C)(C)C)c1 | 7 | . | 3 | 6303 | 0
CCOc1cc(C2c3c(n[nH]c3C)C(=O)N2c2ccc(Br)cc2)ccc1O (configuration not stated) | -7 | 4 | 51* | 3428 | 0
COC(=O)C1=C(C)OC(N)=C(C#N)C1c1cc(OC)c(OCC(N)=O)cc1Cl (configuration not stated) | 1 | -1 | -4 | 23456* | ?
O=C(C[C@@H]1C/C=C\C[C@H](Cc2ccc(F)cc2)C(=O)OCCNC1=O)NCCO | -4 | 5 | -3 | 3846 | -1
O=C(NCC1CCN(C(=O)c2ccc([N+](=O)[O-])cc2)CC1)c1ccc([N+](=O)[O-])cc1 | 0 | 9 | -1 | 5748 | -1
CC(=O)N(Cc1cccnc1)Cc1cc2ccccc2[nH]c1=O | -1 | -2 | -2 | 23316* | 0
O=C(c1ccco1)N1CCN(C(=O)c2sccc2-c2ccccc2)CC1 | -2 | -2 | -2 | 20729* | -1
CCOC(=O)CSc1nc2cc(OC)ccc2cc1C#N | 1 | 120* | -8 | 3381 | 2
COc1ccc(C2=Nn3c(nnc3C3CCCCC3)SC2)cc1OC | -2 | 4 | -6 | 24718* | -3
CC(=O)Nc1ccccc1-c1cccc2nccn12 | 4 | . | 1 | 3525 | 0
COC(=O)CSc1nc(C)cc(Oc2ccccc2)n1 | -2 | 11 | -1 | 5956 | -1
CC1CCCCN1c1cc(C#N)c(C#N)cc1[N+](=O)[O-] (configuration not stated) | -3 | -1 | -22 | 7974 | -2
O=C(c1ccccc1)N1CCN(C2c3cccc4cccc(c34)C2NS(=O)(=O)c2ccccc2)CC1 (configuration not stated) | -2 | -9 | -6 | 23933* | -3
CCCCN(C(=O)COC(=O)c1ccccc1)c1c(N)n(CCC)c(=O)[nH]c1=O | 0 | 2 | -3 | 3203 | -1
O=C(CC1SC2=NCCN2C1=O)Nc1ccc(Br)cc1 (configuration not stated) | 0 | -4 | -2 | 21829* | -4
CCn1cc(C=C2C(=O)c3ccccc3C2=O)c2ccccc21 | 34* | + | 19 | 3399 | 70*
O=C(O)C1CC=CCC1C(=O)Nc1cccnc1 (configuration not stated) | 5 | 11 | -6 | 3470 | 0
